# According to PMC11062922 (Nature Chemical Biology, 2023):
# Where two headings read alike, the source gives them in different places.
# Experiments:
# [1] = test system: AAK1; set-up: species or system human, MV4-11 + K-562 + COLO205 + SK-N-BE2 + OVCAR-8; conditions: read-out: apparent Kd, n = 1
# [2] = test system: BMP2K; set-up: species or system human, MV4-11 + K-562 + COLO205 + SK-N-BE2 + OVCAR-8; conditions: read-out: apparent Kd, n = 1
# [3] = test system: CDKL5; set-up: species or system human, MV4-11 + K-562 + COLO205 + SK-N-BE2 + OVCAR-8; conditions: read-out: apparent Kd, n = 1
# [4] = test system: CLK4; set-up: species or system human, MV4-11 + K-562 + COLO205 + SK-N-BE2 + OVCAR-8; conditions: read-out: apparent Kd, n = 1
# [5] = test system: MELK; set-up: species or system human, MV4-11 + K-562 + COLO205 + SK-N-BE2 + OVCAR-8; conditions: read-out: apparent Kd; compound concentrations:100 nM and 1000 nM (sheet 'Samples'); n = 1
# [6] = test system: NUAK1; set-up: species or system human, MV4-11 + K-562 + COLO205 + SK-N-BE2 + OVCAR-8; conditions: read-out: apparent Kd; compound concentrations:100 nM and 1000 nM (sheet 'Samples'); n = 1
# [7] = target: Q6ZSR9 (human, UniProt Q6ZSR9); set-up: species or system MV4-11 + K-562 + COLO205 + SK-N-BE2 + OVCAR-8; conditions: read-out: apparent Kd, n = 1
# [8] = test system: CLK1; set-up: species or system human, MV4-11 + K-562 + COLO205 + SK-N-BE2 + OVCAR-8; conditions: read-out: apparent Kd, n = 1
# [9] = test system: DYRK1A; set-up: species or system human, MV4-11 + K-562 + COLO205 + SK-N-BE2 + OVCAR-8; conditions: read-out: apparent Kd, n = 1
# [10] = test system: MYLK3; set-up: species or system human, MV4-11 + K-562 + COLO205 + SK-N-BE2 + OVCAR-8; conditions: read-out: apparent Kd; compound concentrations:100 nM and 1000 nM (sheet 'Samples'); n = 1
# [11] = test system: PRKD2; set-up: species or system human, MV4-11 + K-562 + COLO205 + SK-N-BE2 + OVCAR-8; conditions: read-out: apparent Kd, n = 1
# [12] = test system: GAK; set-up: species or system human, MV4-11 + K-562 + COLO205 + SK-N-BE2 + OVCAR-8; conditions: read-out: apparent Kd, n = 1
# [13] = test system: GSK3A; set-up: species or system human, MV4-11 + K-562 + COLO205 + SK-N-BE2 + OVCAR-8; conditions: read-out: apparent Kd, n = 1
# [14] = test system: GSK3B; set-up: species or system human, MV4-11 + K-562 + COLO205 + SK-N-BE2 + OVCAR-8; conditions: read-out: apparent Kd, n = 1
# [15] = test system: PAK4; set-up: species or system human, MV4-11 + K-562 + COLO205 + SK-N-BE2 + OVCAR-8; conditions: read-out: apparent Kd; compound concentrations: 100 nM and 1000 nM (sheet 'Samples'), CATDS: 0.130749402221499; n = 1
# [16] = test system: CSNK2A1;CSNK2A3; set-up: species or system human, MV4-11 + K-562 + COLO205 + SK-N-BE2 + OVCAR-8; conditions: read-out: apparent Kd; compound concentrations: 100 nM and 1000 nM (sheet 'Samples'), CATDS: 0.103993193967583; n = 1
# [17] = test system: CSNK2A2; set-up: species or system human, MV4-11 + K-562 + COLO205 + SK-N-BE2 + OVCAR-8; conditions: read-out: apparent Kd; compound concentrations: 100 nM and 1000 nM (sheet 'Samples'), CATDS: 0.109129966582831; n = 1
# [18] = test system: FLT3; set-up: species or system human, MV4-11 + K-562 + COLO205 + SK-N-BE2 + OVCAR-8; conditions: read-out: apparent Kd; compound concentrations: 100 nM and 1000 nM (sheet 'Samples'), CATDS: 0.15045749947439399; n = 1
# [19] = compound concentrations:100 nM and 1000 nM (sheet 'Samples')
# Sequence of Q6ZSR9 (Q6ZSR9 whole entry, looked up): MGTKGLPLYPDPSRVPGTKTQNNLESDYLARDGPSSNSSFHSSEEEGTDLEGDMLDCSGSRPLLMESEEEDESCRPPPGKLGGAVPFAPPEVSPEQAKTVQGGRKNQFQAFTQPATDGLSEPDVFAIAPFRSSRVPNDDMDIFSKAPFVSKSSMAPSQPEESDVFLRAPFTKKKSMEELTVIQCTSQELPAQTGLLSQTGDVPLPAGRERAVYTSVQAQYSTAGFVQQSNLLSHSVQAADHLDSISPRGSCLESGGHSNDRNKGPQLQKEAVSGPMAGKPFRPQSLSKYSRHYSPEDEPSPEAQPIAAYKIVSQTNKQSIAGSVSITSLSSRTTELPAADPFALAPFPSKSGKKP
compound,measurement,setting,value
Cc1cc(NC(=O)c2cccc(NC(=O)/C=C/CN(C)C)c2)ccc1Nc1nccc(-c2cccnc2)n1 [JNK-IN-7],potency estimated from few doses,[1]; [19],1000 nM
same,potency estimated from few doses,[2]; [19],1330 nM
same,potency estimated from few doses,[3]; [19],958 nM
same,potency estimated from few doses,[4]; [19],1630 nM
same,potency estimated from few doses,[5],2110 nM
same,potency estimated from few doses,[6],688 nM
same,potency estimated from few doses,[7]; [19],883 nM
NS(=O)(=O)c1cccc(-c2ccc3c(NC(=O)C4CC4)n[nH]c3c2)c1 [SB-741905],potency estimated from few doses,"[1]; compound concentrations: 100 nM and 1000 nM (sheet 'Samples'), CATDS: 0.126213197239569",1210 nM
same,potency estimated from few doses,"[7]; compound concentrations: 100 nM and 1000 nM (sheet 'Samples'), CATDS: 0.101605627816376",2410 nM
O=C1N=C(N[C@@H](CO)Cc2ccccc2)S/C1=C\c1ccc2ncccc2c1 [RO4509200-000],potency estimated from few doses,"[1]; compound concentrations: 100 nM and 1000 nM (sheet 'Samples'), CATDS: 0.15010438596183701",551 nM
same,potency estimated from few doses,"[2]; compound concentrations: 100 nM and 1000 nM (sheet 'Samples'), CATDS: 0.102719601142922",1460 nM
same,potency estimated from few doses,"[3]; compound concentrations: 100 nM and 1000 nM (sheet 'Samples'), CATDS: 0.117206813575506",975 nM
same,potency estimated from few doses,"[8]; compound concentrations: 100 nM and 1000 nM (sheet 'Samples'), CATDS: 0.20013343303713499",329 nM
same,potency estimated from few doses,"[4]; compound concentrations: 100 nM and 1000 nM (sheet 'Samples'), CATDS: 0.162916549975684",470 nM
same,potency estimated from few doses,"[9]; compound concentrations: 100 nM and 1000 nM (sheet 'Samples'), CATDS: 0.168916103718072",440 nM
same,potency estimated from few doses,"[7]; compound concentrations: 100 nM and 1000 nM (sheet 'Samples'), CATDS: 0.142532878113064",613 nM
Nc1nccc(-c2ccc3c(N)n[nH]c3c2)n1 [GSK1034945A],potency estimated from few doses,[1]; [19],194 nM
same,potency estimated from few doses,[2]; [19],194 nM
same,potency estimated from few doses,[8]; [19],35.4 nM
same,potency estimated from few doses,[4]; [19],25 nM
same,potency estimated from few doses,[9]; [19],117 nM
same,potency estimated from few doses,[5],828 nM
same,potency estimated from few doses,[10],65.5 nM
same,potency estimated from few doses,[11]; [19],2030 nM
same,potency estimated from few doses,[7]; [19],225 nM
COc1ccc(Nc2nccc(NCCNC(=O)Nc3cc(C)ccc3C)n2)cc1 [GSK1379899A],potency estimated from few doses,"[1]; compound concentrations: 100 nM and 1000 nM (sheet 'Samples'), CATDS: 4.14189738717365E-2",1930 nM
same,potency estimated from few doses,"[12]; compound concentrations: 100 nM and 1000 nM (sheet 'Samples'), CATDS: 4.9044286773088197E-2",1220 nM
same,potency estimated from few doses,"[13]; compound concentrations: 100 nM and 1000 nM (sheet 'Samples'), CATDS: 0.21656856359749399",102 nM
same,potency estimated from few doses,"[14]; compound concentrations: 100 nM and 1000 nM (sheet 'Samples'), CATDS: 4.8399492982865999E-2",1260 nM
same,potency estimated from few doses,"[11]; compound concentrations: 100 nM and 1000 nM (sheet 'Samples'), CATDS: 5.1330821571124501E-2",1100 nM
COc1cccc(C2=C(c3c(C)n(C)c4ccccc34)C(=O)NC2=O)c1 [RO3300167-000],potency estimated from few doses,"[1]; compound concentrations: 100 nM and 1000 nM (sheet 'Samples'), CATDS: 7.9667560611670199E-2",1520 nM
same,potency estimated from few doses,[15],582 nM
same,potency estimated from few doses,"[11]; compound concentrations: 100 nM and 1000 nM (sheet 'Samples'), CATDS: 8.0855416148342393E-2",1470 nM
same,potency estimated from few doses,"[7]; compound concentrations: 100 nM and 1000 nM (sheet 'Samples'), CATDS: 7.9945675311768105E-2",1510 nM
O=C1N=C(NCCc2cccs2)S/C1=C\c1ccc2ncccc2c1 [RO4508348-000],potency estimated from few doses,"[1]; compound concentrations: 100 nM and 1000 nM (sheet 'Samples'), CATDS: 0.107531235495484",1290 nM
same,potency estimated from few doses,"[8]; compound concentrations: 100 nM and 1000 nM (sheet 'Samples'), CATDS: 0.103004978566102",1450 nM
same,potency estimated from few doses,[16],1410 nM
same,potency estimated from few doses,[17],1250 nM
same,potency estimated from few doses,"[9]; compound concentrations: 100 nM and 1000 nM (sheet 'Samples'), CATDS: 0.139481417923777",734 nM
same,potency estimated from few doses,[18],638 nM
same,potency estimated from few doses,"[7]; compound concentrations: 100 nM and 1000 nM (sheet 'Samples'), CATDS: 0.123024935972758",947 nM
Cc1occc1-c1nc(N)c(OC[C@@H](N)Cc2c[nH]c3ccccc23)cc1-c1cc2c(C)n[nH]c2cn1 [GSK1660450B],potency estimated from few doses,[1]; [19],1070 nM
same,potency estimated from few doses,[8]; [19],339 nM
same,potency estimated from few doses,[4]; [19],441 nM
same,potency estimated from few doses,[9]; [19],1790 nM
same,potency estimated from few doses,[12]; [19],38.2 nM
same,potency estimated from few doses,[13]; [19],273 nM
same,potency estimated from few doses,[14]; [19],62.6 nM
same,potency estimated from few doses,[11]; [19],386 nM
same,potency estimated from few doses,[7]; [19],1670 nM
CN(C)C(=O)/C(C#N)=C/c1ccc(-c2nc3cnc4[nH]ccc4c3n2C2CCCCC2)o1 [FM-381],potency estimated from few doses,[1]; [19],1820 nM
same,potency estimated from few doses,[2]; [19],1050 nM
same,potency estimated from few doses,[6],566 nM
same,potency estimated from few doses,[7]; [19],1760 nM
